# High-throughput results: PubChem, National Center for Advancing Translational Sciences (NCATS)
# An excerpt weighted towards active compounds, which were near 19% of everything screened.
# DT40 TDP1 CPT = DT40-hTDP1 cell growth loss with CPT. AID 686979. Potency, µM (doses to about 46.2 µM), for inactives: at the highest dose activity change, negative = growth inhibition, actives largely listed as inhibitors. 420,000 tested, 12% active. chicken DT40 Tdp1-/-;hTDP1 cells + 20 nM CPT, ATP luminescence, 48 h; note: potency is the fitted concentration of half-maximal effect; nearly all actives have a fitted effect of over 55% in size
#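 Chicken DT40 Tdp1-/- cells complemented with human TDP1, 400 cells/well, exposed to compounds plus 20 nM camptothecin for at least 48 h at 37 C; viability read as ATP content by CellTiter-Glo luminescence.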
# IL1B secr inh = inhibitors of inflammasome signaling (IL-1 beta secretion). activity change, % at 57.5 µM. THP-1 LPS/ATP IL-1B secretion, AlphaLISA, 16 h; active compounds read low. 360,000 tested, 4.7% active; in the data active = activity change below about -50%; inconclusive = mostly about -30% to -49%
#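 Secreted IL-1B measured by AlphaLISA bead assay after 16 h compound exposure of THP-1 cells; compounds (final up to 57.5 uM) added 1 h before LPS (250 ng/mL) and ATP (1.25 mM) stimulation; lower signal means less secretion.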
# HT1080NT lethal = kills 2HG-producing HT-1080-NT fibrosarcoma cells; HT-1080-NT fibrosarcoma viability, CellTiter-Glo ATP luminescence, 48 h; Potency, µM (series often up to 46.1 µM), without a hit: top-dose activity, negative = less viability, most hits filed as cytotoxic; 360,000 tested, 1.6% active; AID 686970;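 note: NT is the 2HG producing partner of a matched IDH1 knockdown line; potency is the fitted concentration of half-maximal effect; 0% = DMSO-treated cells and -100% = media-only wells without cells; nearly all actives have a fitted effect of over 55% in size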
#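 HT-1080-NT fibrosarcoma cells (2HG-overproducing), 750 cells/well in RPMI with 5% FBS, dosed after 2 h and incubated 48 h at 37C. CellTiter-Glo luminescence normalized to DMSO and no-cell wells; concentration-response curves fitted and classed.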
# HT1080 IDH1KD tx = toxicity to HT-1080 IDH1 knockdown cells (counter line) | HT-1080 IDH1 knockdown viability, ATP luminescence, 48 h | Potency, µM (series often up to 46.1 µM), without a hit: at the top dose activity, negative = toxicity, actives largely listed as cytotoxic | AID 686971 | 360,000 tested, 2% active;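 note: potency is the fitted concentration of half-maximal effect; 0% = DMSO wells and -100% = cell-free medium wells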
#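 Luminescent ATP read-out (CellTiter-Glo, 10 min at room temperature) after 48 h compound exposure at 37 °C gave viability of IDH1-knockdown HT-1080 cells. Activity was normalised to DMSO and cell-free wells, then fitted as concentration-response curves.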
# DT40 TDP1 no CPT = qHTS for Inhibitors of human tyrosyl-DNA phosphodiesterase 1 (TDP1): qHTS in cells in absence of CPT; DT40 Tdp1-/- hTDP1 cells, no CPT, ATP luminescence, 48 h; Potency, µM (doses to about 46.2 µM), for the others: at the highest dose activity change, negative = growth inhibition, actives largely listed as inhibitors; 420,000 tested, 15% active; AID 686978, 2013; note: potency is the fitted concentration of half-maximal effect; nearly all actives have a fitted effect of over 55% in size
#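 Luminescent ATP content (CellTiter-Glo) served as the growth readout. Knockout chicken DT40 cells expressing human TDP1 were exposed to compounds without camptothecin for a minimum 48 hr at 37 °C.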
# Starred values were filed as active, the others as inactive; ? = inconclusive; · = not tested or not shown. Unless noted, calls come from the whole dose curve; as a rule, active = well fitted curve in the direction sought with a large enough effect; inconclusive = small, poorly fitted or top-dose-only effect, or another doubt; inactive = no such curve, though single readings can be large; an effect the other way counts as inactive or inconclusive. Unless noted, % is set by controls: 0 for no effect and ±100 for the full control effect.
SMILES,DT40 TDP1 CPT,IL1B secr inh,HT1080NT lethal,HT1080 IDH1KD tx,DT40 TDP1 no CPT
CC(/C=N\N1CCN(Cc2ccc(C)cc2)CC1)=C\c1ccccc1,-10%,11,-10%,-1%,-23%
COC(=O)c1cc(OC)c(OC)cc1NC(=S)N1CCN(c2ccccn2)CC1,-20%,40,-18%,-14%,?
CCOc1ccc(/C=N/NC(=O)NC23CC4CC(CC(C4)C2)C3)cc1O,?,-16,-15%,-22%,?
C=CCn1c(-c2ccc(OC)cc2)csc1=Nc1c(C)n(C)n(-c2ccccc2)c1=O,21µM*,-19,-18%,-14%,21µM*
O=C(NCCc1c[nH]c2ccccc12)c1ccc([N+](=O)[O-])o1,15µM*,-87*,?,?,23µM*
CCCN(CCC)C(=O)Cn1c(=O)n(-c2cccc(C)c2)c(=O)c2c1c1cc(OC)ccc1n2C,15µM*,·,·,·,23µM*
O=C(Nc1ccc(Cl)cc1Cl)c1cc2ccccc2o1,-4%,17,18%,6%,-15%
CNc1c(Br)cc(/C=C2\C=Cc3ccccc32)cc1Br,-9%,·,·,·,?
COc1ccc(CCNC(=O)c2ccc3c(c2)c(C)c(C)n3Cc2ccccc2)c(OC)c1OC,23µM*,·,·,·,?
COCCc1nc2ccc(C(=O)N3CCCCC3COC)cc2o1 (stereo not drawn),1%,4,5%,7%,0%
C[C@@H](C(=O)NCc1ccco1)N1C(=O)N2CCc3c([nH]c4ccccc34)[C@@]2(C)C1=O,?,-5,0%,-10%,?
O=C1CC2(CCN(C(=O)COc3ccc(Cl)cc3)CC2)Oc2ccccc21,?,-55*,-16%,0%,18µM*
c1ccc(-c2csc(-c3nc4ccccc4[nH]3)n2)cc1,17µM*,·,·,·,27µM*
COC(=O)c1ccccc1NC(=O)Cn1c(=O)n(Cc2ccc(C(=O)NCc3ccc4c(c3)OCO4)cc2)c(=O)c2ccccc21,-20%,·,·,·,-19%
COc1ccc(CNC(=O)c2cc(-c3ccc(OC)cc3)nc3n[nH]c(-c4cccc([N+](=O)[O-])c4)c23)cc1,-4%,·,·,·,-20%
O=C(COc1ccc2c(-c3ccccc3)cc(=O)oc2c1)NCCCn1ccnc1,18µM*,-15,-5%,1%,?
C=CCn1c(N2CCN(c3ccc(OC)cc3)CC2)nc2c1c(=O)n(C)c(=O)n2C,21µM*,-16,5%,-24%,18µM*
CN(CC(=O)Nc1sccc1C#N)S(=O)(=O)c1ccc(F)cc1,-3%,13,-11%,2%,-22%
CCc1nc2c(OCc3ccc(Cl)cc3Cl)cccn2c1N(C=O)Cc1ccc(OC)cc1,?,-67*,12%,24%,23µM*
Cc1ccc(NC(=O)CSc2cn(CC(=O)N3CCCC3)c3ccccc23)cc1Cl,26µM*,·,·,·,?
COC(CN(C(=O)CCl)C(C(=O)NC1CCCCC1)c1ccc(Cl)cc1)OC (stereo not drawn),5.2µM*,?,-11%,-19%,3.3µM*
CCCn1c(=O)c2sccc2n2c(CCCC(=O)Nc3ccc(Oc4ccc(Cl)cc4)cc3)nnc12,16µM*,·,·,·,16µM*
COC(=O)N(C)C[C@@H]1OCc2ccccc2-c2c(n(C)c3ccccc23)C(=O)N([C@H](C)CO)C[C@@H]1C,?,-23,-8%,-5%,26µM*
Cc1ccc(CNC(=O)CSc2c3c(nc4ccc(Cl)cc24)CCCC3)o1,?,-16,?,?,?
CCc1noc(C)c1C(=O)N1CCN(c2cccc(C)c2C)CC1,?,4,2%,-1%,15µM*
SMILES,DT40 TDP1 CPT,IL1B secr inh,HT1080NT lethal,HT1080 IDH1KD tx,DT40 TDP1 no CPT
CN(C)c1ccc(CNc2ccccn2)cc1,-23%,-9,13%,23%,?
CCN(c1ccccc1C)S(=O)(=O)c1ccc(N2CCCCS2(=O)=O)cc1,2%,·,·,·,-27%
COc1ccccc1-c1nc(C(N)=O)c2[nH]c(=O)n(-c3cccc(C)c3)c2n1,?,-14,-8%,-10%,?
CCOc1ccccc1N(CC(=O)N1CCN(Cc2ccccc2)CC1)S(=O)(=O)c1ccccc1,23µM*,-5,-14%,-6%,8.2µM*
O=C(CSc1nc2c([nH]c3ccccc32)c(=O)n1-c1ccc(F)cc1)NCc1ccccc1,-26%,·,·,·,-11%
Cc1occc1-c1nnc(-c2cc([N+](=O)[O-])cc([N+](=O)[O-])c2)o1,?,17,-8%,0%,?
O=C(CCl)NN1C(=O)NC(c2ccccc2)(c2ccccc2)C1=O,?,-117*,?,16µM*,21µM*
CN(Cc1ccccc1)C(=O)c1ccc(NC(=O)Cc2ccc([N+](=O)[O-])cc2)cc1,?,0,-10%,-28%,?
Cc1cccc2c1NC(=O)C2=O,?,4,-3%,-2%,-6%
CC(=O)c1ccc(N2CCN(C(=O)c3ccco3)C(C)C2)c(F)c1 (stereo not drawn),?,-5,13%,6%,26µM*
Cc1ccc(O)c(NC(=O)CCS(=O)(=O)c2nc(-c3cccs3)cc(C(F)(F)F)n2)c1,2.6µM*,·,·,·,5.8µM*
CCn1ncc(Cl)c1C(=O)NC(=S)Nc1c(C)cc(C)cc1[N+](=O)[O-],?,-20,-4%,2%,23µM*
CC(=O)Nc1cc(C)ns1,-15%,0,3%,-2%,-16%
CCOc1cc(C(=O)NCCC(=O)N2CCC3(CC2)NCCc2[nH]cnc23)cc(OCC)c1OCC,2%,0,6%,9%,16%
Cc1ccc(C)c(NC(=O)CN(C)C(=O)c2ccc(Cl)nc2)c1,-5%,39,0%,1%,-5%
CC(C)C[C@H](NC(=O)c1nc[nH]c1C(=O)N1CCNCC1)C(=O)OCc1ccccc1,?,-6,-1%,-2%,-13%
C=CCC[C@H](Cc1ccc(F)cc1)C(=O)OC[C@@H]1CCCN1C(=O)[C@@H](CC=C)CC(=O)NCCO,?,6,7%,-5%,21µM*
CCOc1cc(NC(=O)c2ccccn2)c(OCC)cc1NC(=O)c1ccc(C)cc1,5.2µM*,7,-2%,12%,3.3µM*
COc1ccccc1C(=O)Nc1ccccc1SC(=O)c1ccccc1OC,2.6µM*,-3,18µM*,?,2.6µM*
CC(NCC(=O)Nc1ccccc1C(=O)NC1CC1)c1ccc(Cl)cc1 (stereo not drawn),?,?,-1%,-12%,12µM*
O=C(Cn1c(=O)[nH]c2ccccc2c1=O)N1CCN(Cc2ccc3c(c2)OCO3)CC1,?,7,0%,-2%,?
CC(C)NC(=O)N(C)C[C@@H]1OCc2ccccc2-c2c(n(C)c3ccccc23)C(=O)N([C@@H](C)CO)C[C@@H]1C,-20%,40,14%,-1%,?
